# About 10,000 (2.8%) of roughly 360,000 compounds were called active. Another 4% or so got no clear call; they are omitted. The entries come from a sample that favours actives as a whole. Values without a mark were called inactive. The call rests on the fitted dose curve; in most records, active means well fitted inhibition curve with a large enough effect; inconclusive means small, poorly fitted or top-dose-only effect; inactive means flat fitted curve, though single readings scatter.
# Molecular target: Serine/threonine-protein kinase PLK1 (Homo sapiens) (UniProt P53350)
# Experiment: qHTS for Inhibitors of PLK1-PDB (polo-like kinase 1 - polo-box domain): Primary Screen; further: nearly all actives have a fitted effect of over 65% in size; on max response, negative = inhibition: series mostly up to about 57 µM
# Settings: Plk1 PBD binding of FITC phosphopeptide, fluorescence polarization
# On the % scale 0 is the no-effect control and ±100 the full control effect; potency means the concentration at half of the fitted maximal effect.
# Serine/threonine-protein kinase PLK1 (Homo sapiens), sequence (P53350 whole entry, looked up, the tested form may be a part): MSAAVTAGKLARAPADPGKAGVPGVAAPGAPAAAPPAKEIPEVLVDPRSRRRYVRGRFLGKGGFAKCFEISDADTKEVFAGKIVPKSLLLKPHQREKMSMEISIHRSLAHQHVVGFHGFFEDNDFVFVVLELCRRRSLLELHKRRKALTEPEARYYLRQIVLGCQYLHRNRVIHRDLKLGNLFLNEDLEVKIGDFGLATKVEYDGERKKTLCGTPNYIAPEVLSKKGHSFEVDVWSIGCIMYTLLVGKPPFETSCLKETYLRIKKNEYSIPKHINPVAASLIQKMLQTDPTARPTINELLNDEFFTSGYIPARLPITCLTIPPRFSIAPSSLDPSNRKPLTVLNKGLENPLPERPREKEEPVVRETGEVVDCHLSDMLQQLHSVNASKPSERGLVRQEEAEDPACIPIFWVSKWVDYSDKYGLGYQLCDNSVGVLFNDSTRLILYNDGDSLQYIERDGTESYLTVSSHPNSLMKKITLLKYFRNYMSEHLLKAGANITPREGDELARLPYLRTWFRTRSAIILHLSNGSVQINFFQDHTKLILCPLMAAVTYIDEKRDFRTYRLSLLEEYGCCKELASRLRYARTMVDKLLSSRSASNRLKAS
Structure (SMILES),"max response, negative = inhibition [%]",Potency
COc1ccc(N(CC(=O)NCC2CCCO2)C(=O)CCC(=O)Nc2nccs2)c(OC)c1 (configuration not stated),-9.55,
CCCCCc1c(Cc2ccccc2)ncn1CCc1ccccc1OC,-12.9,
COc1ccccc1C(=O)Nc1ccc(C)c(S(=O)(=O)N2CCCCC2)c1,-5.05,
CCOC(=O)c1cnc(SCC(=O)Nc2ccccc2C(=O)OC)nc1N,0.561,
COc1cc(/C=N/O)cc(Br)c1OS(=O)(=O)c1ccc(C)cc1,4.61,
O=CNc1cc(-c2ccc(C(=O)N3CCOCC3)cc2)cn2c(-c3ccc(F)cc3)cnc12,-25.7,
COc1ccc(NC(=O)COC(=O)C2COc3ccccc3O2)cc1 (configuration not stated),-3.22,
CCOc1ncccc1C(=O)Nc1ccc(S(=O)(=O)Nc2nc(C)cc(C)n2)cc1,0.589,
COc1ccc(CC(=O)NCc2nnc(SCC(=O)Nc3ncc(C)s3)n2C)cc1,,13.4 µM (active)
Nc1ccc2[nH]c(=S)sc2c1,,2.99 µM (active)
CCCCN1C(=O)C(CC(=O)NCc2cccs2)CC(C(=O)N2CCCCCC2)=C1C (configuration not stated),-3.48,
COc1ccc(C2OC(CCc3ccccc3)Cc3[nH]c(=S)[nH]c(=O)c32)cc1 (configuration not stated),-0.658,
CC(=O)Nc1ccc(S(=O)(=O)Nc2nccc(/C=C/c3ccccc3F)n2)cc1,-13.8,
O=C(CSc1nc2cccc(F)c2c(=O)n1-c1ccccc1)Nc1ccc2c(c1)CCC2,-2.85,
c1ccc2sc(NN=C3CCCC3)nc2c1,,26.7 µM (active)
CCC(=O)Nc1sc(C(=O)N2CCCCC2)c(C)c1C#N,0.524,
COc1ccc(C(=O)NCC(=O)N/N=C/c2cccnc2)cc1,-5.97,
Cc1ccc(N2CC(C(=O)Nc3ccc(S(=O)(=O)N4CCCC4)cc3)CC2=O)cc1C (configuration not stated),-12.9,
Cc1ccc(S(=O)(=O)N2CCN(S(=O)(=O)N3CCOCC3)CC2)cc1,-4.72,
CCOC(=O)c1ccc(Nc2cc3ccccc3c(=O)[nH]2)cc1,-11.1,
O=C(NCc1ccc(F)cc1F)[C@@H]1CCCN1C(=O)[C@@H]1CCCN1C(=O)c1cccc(Cl)c1,-3.81,
Cc1ccc(C(=O)Nc2c(-c3ccccc3)[nH][nH]c2=O)cc1,,23.8 µM (active)

Structure (SMILES),"max response, negative = inhibition [%]",Potency
O=[N+]([O-])c1cccc(C=NN=Cc2ccccc2O)c1,-3.02,
N#Cc1c(-c2ccccc2)nc(SCc2cccc(C(F)(F)F)c2)[nH]c1=O,,23.8 µM (active)
Cc1cc(C)n(-c2ccc(NC(=O)C3CCCCN3C(=O)c3cccs3)cc2)n1 (configuration not stated),-7.4,
O=C(NCC(O)c1nc2ccccc2[nH]1)c1ccc(Br)cc1 (configuration not stated),-3.2,
CO[C@@H]1CN(C)C(=O)c2cc(NC(=O)C3CC3)ccc2OC[C@H](C)N(C(=O)CN2CCOCC2)C[C@@H]1C,-4.89,
O=C1NC[C@H](Cc2ccc(O)cc2)N(C[C@H]2CCCN2C[C@H](Cc2ccccc2)N2C[C@H](Cc3ccccc3)N(CCc3ccccc3)C(=O)C2=O)C1=O,-6.61,
COc1ccccc1N1CC(C(=O)Nc2nnc(SCC(=O)NC(C)C)s2)CC1=O (configuration not stated),-26.4,
COC(=O)C1(C(=O)OC)C/C=C\CN(S(=O)(=O)c2ccccc2[N+](=O)[O-])CCC1,3.46,
N#Cc1ccc(/C=C2\CCn3c2nc2cc(C(=O)O)ccc2c3=O)cc1,-8.35,
C=CCC[C@@H](CCCCC)OC(=O)/C=C/[C@@H](O)[C@H](O)C[C@H](O)CC=C,-3.6,
CC1CCN(C(=S)c2ccc(-c3ccc(Cl)cc3Cl)o2)CC1,,21.2 µM (active)
Cc1cccc(CS(=O)(=O)c2ncc(Cl)c(C(=O)Nc3ccc(F)cc3)n2)c1,,16.8 µM (active)
COc1cc(C(=S)NCc2ccccc2)cc(Br)c1O,,4.23 µM (active)
O=C(NCc1ccccc1Cl)c1csc([C@@H]2O[C@H](CO)[C@@H](O)[C@H]2O)n1,-2.33,
CCc1nc2c(OCc3ccccc3)cccn2c1N(C)C(=O)c1ccco1,3.35,
CC(C)c1ccc(C(=O)OC2CCOC2=O)cc1 (configuration not stated),-4.1,
COc1ccc(-c2nc(SCC(=O)N3CCCC3)n[nH]2)cc1,-1.92,
COc1ccc(-c2coc3c(C(=O)NC(C)C)cccc23)c(C)c1,-1.63,
Cc1ccc2nc(-c3ccccc3)c(CC3CCCCC3)n2c1,-7.91,
Cc1cccc(N2CCN(C(=O)c3ccccc3NC(=O)C3CCCCC3C(=O)O)CC2)c1 (configuration not stated),-5.42,
Cc1cc(C)n2nc(SCC(=O)NC(=O)NCc3ccco3)nc2n1,,16.8 µM (active)
CC1(C(=O)NCc2ccccc2)CSCC(=O)N1CCCn1ccnc1 (configuration not stated),-0.172,

Structure (SMILES),"max response, negative = inhibition [%]",Potency
CC(C)CCOc1ccc(C(=O)Nc2cc(S(=O)(=O)N3CCOCC3)ccc2N2CCOCC2)cc1,-15.2,
Cc1ccc(NC(=O)NC(=O)N(C2CCCCC2)S(=O)(=O)c2ccccc2)cc1,,29.9 µM (active)
Cc1nc(COc2cccc(Cl)c2)sc1C(=O)/C=C/N(C)C,6.79,
CN(C)C(=O)c1cccc(-c2cnc3c(NC=O)cc(-c4ccc(F)cc4)cn23)c1,-19.5,
CN1OC[C@@H]2CN(S(=O)(=O)c3cccc4ccccc34)[C@H](c3ccc(N4CCCCC4)cc3)C[C@@H]21,-17.2,
COc1ccc(C(CNC(=O)CSc2ccccc2)N2CCOCC2)cc1 (configuration not stated),-29.4,
Cc1ccc(-c2nc3c(Cl)cc(C(F)(F)F)cn3c2Cc2cccc(Cl)c2)cc1,4.46,
CN(Cc1ccccc1F)c1cc2c(c3c1ccn3C)C1CCC2O1 (configuration not stated),-4.37,
CCCc1cc(=O)oc2c(C)c(OCC(=O)NCc3ccccn3)ccc12,0.145,
CCc1ccc(N(CC(=O)NCc2cccnc2)S(=O)(=O)c2ccccc2)cc1,-2.42,
CC1CCN(C(=O)CSc2nnc(-c3ccco3)n2N)CC1,-0.744,
COc1ccccc1CC1(C)C(=O)Nc2ccc(OC(F)(F)F)cc21 (configuration not stated),-13.6,
COc1ccccc1N1CC(C(=O)Nc2nnc(SCC(=O)NCC3CCCO3)s2)CC1=O (configuration not stated),-29,
CCOC(=O)[C@]12CCCC=C1N(CCC1=CCCCC1)C(=O)[C@H](CC(=O)N1CCN(C(=O)c3ccco3)CC1)C2,-19.8,
N#CC1(Nc2ccc3c4c(cccc24)CC3)CCCCC1,-12.6,
CCc1ccc(-n2c(=S)sc3c(=O)n(-c4ccccc4OC)c(=S)[nH]c32)cc1,,11.9 µM (active)
CCCCN1CC(N2CCN(Cc3cccc(C)c3)CC2)CS1(=O)=O (configuration not stated),-2.99,
Cc1ccccc1-c1csc(C(O)c2cccc(Cl)c2)n1 (configuration not stated),-10.6,
O[C@@H]1C[C@H](c2ccccc2)N(Cc2cccs2)C[C@H]1n1cc(C2CC2)nn1,-0.363,
Cc1ccc2cccc([N+](=O)[O-])c2n1,2.99,
CCS(=O)(=O)C1=NSC2=NC(=O)/C(=C\c3ccc(OS(=O)(=O)c4ccccc4)cc3)C(=N)N21,,29.9 µM (active)
Cc1ccc(NC(=O)CCNS(=O)(=O)c2ccc3c(c2)oc(=O)n3C)cc1C,0.556,

Structure (SMILES),"max response, negative = inhibition [%]",Potency
COc1ccc(C(=O)N2CCCCC2c2cc(C(=O)Nc3ccccc3)no2)cc1 (configuration not stated),-2.81,
Nc1nc(SCC(=O)NNc2c(Cl)cc(Cl)cc2Cl)n[nH]1,,18.9 µM (active)
CC(=O)CSc1nc(CCc2ccccc2)c(C#N)c(=O)[nH]1,5.25,
CN(Cc1ccccc1F)C(=O)C(Cc1ccccc1)NC(=O)c1ccccc1 (configuration not stated),-7.43,
COC(=O)[C@@]12C[C@@H](CC(=O)NCCCCc3ccccc3)C(=O)N(Cc3ccccc3)C1=CCC(C)(C)C2,-7.29,
COCCNC(=O)CSc1nc(N)c(NC(=O)c2ccco2)c(=O)[nH]1,-1.47,
COc1ccc(CCNC(=O)Nc2ccc3c(c2)c(=O)n(C)n3C)cc1OC,-18.9,
Cc1cc(NC(=O)CCC(=O)N(CC(=O)NCC2CCCO2)c2ccccc2C)no1 (configuration not stated),-1.5,
COc1ccc(C(C(=O)NCc2ccccc2)n2c(=O)c(-c3ccccc3)nc3ccccc32)cc1 (configuration not stated),-13.5,
CN(C)C(=O)N=NC(=O)N(C)C,,1.89 µM (active)
O=C(Oc1ccc(C(=S)N2CCOCC2)cc1)c1ccc(F)cc1,,21.2 µM (active)
Nc1ncnc2c1ncn2[C@@H]1O[C@H](C(=O)N2CCSC2)[C@@H](O)[C@H]1O,-1.36,
CC(C)n1ncc2c(C(=O)N3CCN(Cc4cccs4)CC3)cc(C3CC3)nc21,-8.38,
Cc1ccccc1NC(=O)c1cc(S(=O)(=O)Nc2cccc(C(=O)O)c2)ccc1Cl,4.03,
Cc1cn([C@H]2C[C@H](O)[C@@H](/C=C/C(=O)NCCCc3ccccc3)O2)c(=O)[nH]c1=O,-13.1,
CN1CCN(C(=O)c2ccc(-c3cc4nc(NCc5cccnc5)n(C)c(=O)c4s3)cc2)CC1,-24.5,
COc1cc(/C=C2/C(=O)ON=C2C)ccc1OCc1cccc(F)c1,,1.06 µM (active)
CN(CC(=O)Nc1ccc(F)cc1)C(=O)c1ccc(-c2ccc(Cl)cc2)o1,-3.69,
Cc1nc2ccccc2nc1CC(O)(c1ccccc1)c1ccccc1,-15.9,
CCCNC(=O)C1(C)CCN(Cc2ccc(Cl)c(Cl)c2)C1 (configuration not stated),-1.65,
CCOC(=O)[C@]12CCCC=C1N(CCC1=CCCCC1)C(=O)[C@H](CC(=O)N1CCCCC1)C2,-0.904,
